Results as given in PubChem BioAssay (Tox21).
The source made the active and inactive calls. A call without a number means that no potency is given here. Unless noted, calls follow the shape of the dose curve; as a rule, active = well fitted curve in the direction sought with a large enough effect in the repeat runs; inconclusive = weak or mixed curves; inactive = flat fitted curve, though single readings scatter.

Columns and labels:
[1] = qHTS assay to test for compound auto fluorescence at 535 nm (green) in HEK293 cells (AID 720680)
[2] = qHTS assay to test for compound auto fluorescence at 460 nm (blue) in HEK293 cell free culture (AID 720681)
Method in brief: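 Test compounds were pinned into cell-free culture medium (DMEM with 10% FBS) and fluorescence was read directly at Ex/Em 405/460 nm. Signals were expressed as fluorescence equivalents of triamterene, with DMSO vehicle as control.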

[3] = qHTS assay to test for compound auto fluorescence at 535 nm (green) in HEK293 cell free culture (AID 720682)
Method in brief: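 Green-channel intensity (Ex/Em 485/535 nm) was recorded from compound-treated wells containing only DMEM with 10% FBS. Fluorescein provided the equivalency standard.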

[4] = qHTS assay to test for compound auto fluorescence at 590 nm (red) in HEK293 cell free culture (AID 720683)
Method in brief: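 Tox21 10K library compounds were pinned into cell-free DMEM with 10% FBS and fluorescence was read at excitation 540 nm. Activity is expressed as Rose Bengal sodium equivalency.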

[5] = qHTS assay to test for compound auto fluorescence at 590 nm (red) in HepG2 cell free culture (AID 720684)
Method in brief: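 Ex 540 / Em 590 nm read of compound in cell-free MEM (10% FBS). Rose Bengal sodium reference.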

[6] = qHTS assay to test for compound auto fluorescence at 460 nm (blue) in HepG2 cell free culture (AID 720685)
Method in brief: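 Cell-free plates of MEM plus 10% FBS received 23 nL compound or DMSO vehicle; blue-channel (405/460 nm) intensity scored against triamterene as reference fluorophore.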

[7] = qHTS assay to test for compound auto fluorescence at 535 nm (green) in HepG2 cell free culture (AID 720686)
[8] = qHTS assay to test for compound auto fluorescence at 460 nm (blue) in HepG2 cells (AID 720687)
Method in brief: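 Cells (2,000/well in MEM with 10% FBS) attached overnight at 37 C, then were exposed to compound or DMSO for 1 hr at 37 C, 5% CO2. Fluorescence read at Ex/Em 405/460 nm, expressed as triamterene-equivalent signal.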

[9] = target: Glucocorticoid receptor (Homo sapiens) (UniProt P04150); test: qHTS assay to identify small molecule agonists of the glucocorticoid receptor (GR) signaling pathway (AID 720691; active = well fitted activation curve with a large enough effect in the signal ratio in the repeat runs, not every such curve was filed as active; inconclusive = weak or mixed curves, or effect the other way; inactive = no such curve, though single readings can be large or run the other way; the % refers to the signal ratio); settings: GR-bla HeLa, beta-lactamase reporter ratio, 18 h; activation: at 62.4 µM (top of the series)
Method in brief: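 Agonist-mode qHTS in HeLa cells stably expressing a glucocorticoid-response-element beta-lactamase reporter. Fluorescence intensity read with FRET substrate (2 h, room temperature) after 18 h compound treatment at 37 C.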

[10] = target: Glucocorticoid receptor (Homo sapiens) (UniProt P04150); test: qHTS assay to identify small molecule antagonists of the glucocorticoid receptor (GR) signaling pathway (AID 720692; active = well fitted inhibition curve with a large enough effect in the signal ratio in the repeat runs, not every such curve was filed as active; inconclusive = weak or mixed curves, or effect the other way; inactive = no such curve, though single readings can be large or run the other way; the % refers to the signal ratio; also: potency is read from the fitted curve at half-maximal effect)
Method in brief: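 Inhibition of dexamethasone-driven (5 nM final) beta-lactamase expression was measured in GRE-reporter HeLa cells over 18 h at 37C. Fluorescence was read after 2 h with the B/G FRET substrate at room temperature.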

Glucocorticoid receptor (Homo sapiens), sequence (P04150 whole entry, looked up): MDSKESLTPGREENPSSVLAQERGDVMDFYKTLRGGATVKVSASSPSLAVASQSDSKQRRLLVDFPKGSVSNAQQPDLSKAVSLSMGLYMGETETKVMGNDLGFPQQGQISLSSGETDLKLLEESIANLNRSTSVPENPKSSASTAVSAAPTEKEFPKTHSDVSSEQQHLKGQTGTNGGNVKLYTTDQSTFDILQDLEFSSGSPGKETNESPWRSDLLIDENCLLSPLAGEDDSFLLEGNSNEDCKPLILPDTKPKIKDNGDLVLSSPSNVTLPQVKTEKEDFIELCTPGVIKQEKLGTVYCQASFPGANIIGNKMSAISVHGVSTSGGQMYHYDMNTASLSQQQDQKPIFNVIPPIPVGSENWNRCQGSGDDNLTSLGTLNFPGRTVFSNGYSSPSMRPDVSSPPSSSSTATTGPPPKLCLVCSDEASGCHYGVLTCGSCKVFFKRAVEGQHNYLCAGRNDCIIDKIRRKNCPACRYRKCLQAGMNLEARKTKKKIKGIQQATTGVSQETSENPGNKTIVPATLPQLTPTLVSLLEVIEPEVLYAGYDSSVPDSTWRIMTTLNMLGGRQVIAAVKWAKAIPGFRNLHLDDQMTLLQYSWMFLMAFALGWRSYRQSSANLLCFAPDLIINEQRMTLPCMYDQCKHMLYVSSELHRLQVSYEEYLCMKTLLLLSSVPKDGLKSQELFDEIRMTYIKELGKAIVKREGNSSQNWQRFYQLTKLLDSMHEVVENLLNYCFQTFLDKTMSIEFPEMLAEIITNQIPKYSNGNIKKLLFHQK

Row | SMILES | Potency [1] | Potency [2] | Potency [3] | Potency [4] | Potency [5] | outcome [6] | Potency [7] | outcome [8] | Potency [9] | Potency [10] | activation [9]
1 | CCCCCCCCCCCCCCCC(=O)O[C@@H]1[C@@H](O)[C@@H](O)[C@@H]([C@H](NC(=O)[C@@H]2C[C@@H](CCC)CN2C)[C@H](C)Cl)O[C@@H]1SC | inactive | inactive | inactive | inactive | inactive | inactive | inactive | inactive | inactive | inactive | 
2 | CCOC(=O)c1c[nH]c2cc(OCC(C)C)c(OCC(C)C)cc2c1=O | inactive | inactive | inactive | inactive | inactive | inactive | inactive | inactive |  | inactive | 
3 | CCCN(CC)C(CC)C(=O)Nc1c(C)cccc1C (stereo not drawn) | inactive | inactive | inactive | inactive | inactive | inactive | inactive | inactive | inactive | inactive | 
4 | Cc1ccc(/C(=C\CN2CCCC2)c2cccc(/C=C/C(=O)O)n2)cc1 | inactive | inactive | inactive | inactive | inactive | inactive | inactive | inactive | inactive | inactive | 
5 | Cc1ccccc1OCC(O)CNCCOc1ccc(C(N)=O)cc1 (stereo not drawn) | inactive | inactive | inactive | inactive | inactive | inactive | inactive | inactive | inactive | inactive | 
6 | CCCCCCCCCCCC(=O)OC[C@@H](O)C1OC[C@H](O)[C@H]1O (stereo partly drawn) | inactive | inactive | inactive | inactive | inactive | inactive | inactive | inactive | inactive | inactive | 
7 | CC(C)CN(C[C@@H](O)[C@H](Cc1ccccc1)NC(=O)O[C@H]1CO[C@H]2OCC[C@H]21)S(=O)(=O)c1ccc(N)cc1 | inactive | inactive | inactive | inactive | inactive | inactive | inactive | inactive | inactive | inactive | 
8 | COC(=O)C1=C(C)NC(C)=C(C(=O)O[C@H]2CCN(Cc3ccccc3)C2)[C@H]1c1cccc([N+](=O)[O-])c1 | inactive | inactive | inactive | inactive | inactive | inactive | inactive | inactive | inactive | 23.9 µM (active) | 
9 | O=c1[nH]cnc2[nH]cc(CN3CCCCC3)c12 | inactive | inactive | inactive | inactive | inactive | inactive | inactive | inactive | inactive | inactive | 
10 | CC1(C)S[C@@H]2[C@H](NC(=O)C(C(=O)O)c3ccsc3)C(=O)N2[C@H]1C(=O)O (stereo partly drawn) | inactive | inactive | inactive | inactive | inactive | inactive | inactive | inactive | inactive | inactive | 
11 | CCCOc1cc(N)ccc1C(=O)OCCN(CC)CC | inactive | inactive | inactive | inactive | inactive | inactive | inactive | inactive |  | inactive | 
12 | CNc1cc(OC)c(C(=O)N[C@H]2CCN(Cc3ccccc3)[C@H]2C)cc1Cl | inactive | inactive | inactive | inactive | inactive | inactive | inactive | inactive | inactive | inactive | 
13 | Cn1nnnc1SCC1=C(C(=O)O)N2C(=O)[C@@H](NC(=O)[C@H](O)c3ccccc3)[C@H]2SC1 | inactive | inactive | inactive | inactive | inactive | inactive | inactive | inactive | inactive | inactive | 
14 | O=C(O)c1cc(N=Nc2ccc(O)c(C(=O)O)c2)ccc1O | inactive | inactive | inactive | inactive | inactive | inactive | inactive | inactive |  | inactive | 
15 | CC(C)(C)NCC(O)CSc1nc(-c2ccc(C(N)=O)s2)cs1 (stereo not drawn) | inactive | inactive | inactive | inactive | inactive | inactive | inactive | inactive | inactive | inactive | 
16 | CS(=O)(=O)OCC(O)C(O)COS(C)(=O)=O (stereo not drawn) | inactive | inactive | inactive | inactive | inactive | inactive | inactive | inactive | inactive | inactive | 
17 | C=CCN1CCCC1CNC(=O)c1cc(S(N)(=O)=O)cc(OC)c1OC (stereo not drawn) | inactive | inactive | inactive | inactive | inactive | inactive | inactive | inactive | inactive | inactive | 
18 | O=C1N=C2SCCN2C(=O)C1Cc1ccc(Cl)cc1 (stereo not drawn) | inactive | inactive | inactive | inactive | inactive | inactive | inactive | inactive | inactive | inactive | 
19 | CC(C)(S)[C@@H](N)C(=O)O | inactive | inactive | inactive | inactive | inactive | inactive | inactive | inactive | inactive | inactive | 

Row | SMILES | Potency [1] | Potency [2] | Potency [3] | Potency [4] | Potency [5] | outcome [6] | Potency [7] | outcome [8] | Potency [9] | Potency [10] | activation [9]
20 | COc1cc(S(C)=O)ccc1-c1nc2ncccc2[nH]1 (stereo not drawn) | inactive | inactive | inactive | inactive | inactive | inactive | inactive | inactive | inactive | inactive | 
21 | Cn1c(=O)c2c(ncn2CCOC(=O)C(C)(C)Oc2ccc(Cl)cc2)n(C)c1=O | inactive | inactive | inactive | inactive | inactive | inactive | inactive | inactive | inactive | inactive | 
22 | O=C(O)c1ccc(OCCn2ccnc2)cc1 | inactive | inactive | inactive | inactive | inactive | inactive | inactive | inactive | inactive | inactive | 
23 | NC[C@@H]1O[C@H](O[C@H]2[C@@H](O)[C@H](O[C@@H]3[C@@H](O)[C@H](N)C[C@H](N)[C@H]3O[C@H]3O[C@H](CO)[C@@H](O)[C@H](O)[C@H]3N)O[C@@H]2CO)[C@H](N)[C@@H](O)[C@@H]1O | inactive | inactive | inactive | inactive | inactive | inactive | inactive | inactive | inactive | inactive | 
24 | CCCCCc1ccc(C)cc1O | inactive | inactive | inactive | inactive | inactive | inactive | inactive | inactive |  | inactive | 
25 | CNCC(O)c1ccc(OC(=O)C(C)(C)C)c(OC(=O)C(C)(C)C)c1 (stereo not drawn) | inactive | inactive | inactive | inactive | inactive | inactive | inactive | inactive | inactive | inactive | 
26 | CN1CCN(C2=Nc3ccccc3Cc3ccccc32)CC1 | inactive | inactive | inactive | inactive | inactive | inactive | inactive | inactive | inactive | inactive | 
27 | CC(=O)O[C@H]1C(=O)[C@@]2(C)[C@H]([C@H](OC(=O)c3ccccc3)[C@]3(O)C[C@H](OC(=O)[C@H](O)[C@@H](NC(=O)c4ccccc4)c4ccccc4)C(C)=C1C3(C)C)[C@]1(OC(C)=O)CO[C@@H]1C[C@@H]2O | inactive | inactive | inactive | inactive | inactive | inactive | inactive | inactive |  | inactive | 
28 | OCCN1CCN(CC/C=C2/c3ccccc3Sc3ccc(Cl)cc32)CC1 | inactive | inactive | inactive | inactive | inactive | inactive | inactive | inactive | inactive | inactive | 
29 | CN=C(NC)NCc1ccccc1 | inactive | inactive | inactive | inactive | inactive | inactive | inactive | inactive | inactive | inactive | 
30 | CC(C)(C)NCC(O)c1ccc(O)c(CO)n1 (stereo not drawn) | inactive | inactive | inactive | inactive | inactive | inactive | inactive | inactive | inactive | inactive | 
31 | CC[C@@]1(O)C(=O)OCc2c1cc1n(c2=O)Cc2cc3c([N+](=O)[O-])cccc3nc2-1 | inactive | inactive | inactive | inactive | inactive | inactive |  | inactive |  |  | 5.3% [inconclusive] (active)
32 | O=S(=O)(O)c1cc(O)c2c(N=Nc3ccc(Nc4ccccc4)c4c(S(=O)(=O)O)cccc34)cc(S(=O)(=O)O)cc2c1 | inactive | inactive | inactive | inactive | inactive | inactive | inactive | inactive |  | inactive | 
33 | C[N+]1(C)[C@@H]2CC(OC(=O)C(O)(c3cccs3)c3cccs3)C[C@H]1[C@@H]1O[C@@H]12 (stereo partly drawn) | inactive | inactive | inactive | inactive | inactive | inactive | inactive | inactive |  | inactive | 
34 | Nc1ncnc2c1ncn2CCOCP(=O)(O)O | inactive | inactive | inactive | inactive | inactive | inactive | inactive | inactive |  | inactive | 
35 | C=C1CC[C@H](O)CC1=C/C=C1\CCC[C@]2(C)[C@@H]([C@H](C)CC[C@@H](O)C(C)(C)O)CC[C@@H]12 | inactive | inactive | inactive | inactive | inactive | inactive |  | inactive |  |  | 
36 | S=C=Nc1ccc(N=C=S)cc1 | inactive | inactive | inactive | inactive | inactive | inactive |  | inactive |  |  | 
37 | CC(=O)N[C@@H]([C@@H](O)[C@H](O)[C@H](O)CO)[C@@H](O)CC(=O)C(=O)O | inactive | inactive | inactive | inactive | inactive | inactive | inactive | inactive |  | inactive | 
